# An excerpt weighted towards active compounds, which were near 4.6% of everything screened.
# TRb SRC2 PPI – TRbeta-SRC2 interaction inhibition; P10828; 280,000 tested, 0.065% active; Potency, µM (doses to about 106 µM), for inactives: at the highest dose activity change, negative = inhibition, usual class: inhibitors; TRbeta-SRC2 peptide binding, fluorescence polarization; receptor liganded with 1 µM T3;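 note: potency is the fitted concentration of half-maximal effect; plate controls were bound peptide for no effect and peptide without receptor for full effect; nearly all actives have a fitted effect of over 50% in size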
# Target sequence (P10828 whole entry, looked up): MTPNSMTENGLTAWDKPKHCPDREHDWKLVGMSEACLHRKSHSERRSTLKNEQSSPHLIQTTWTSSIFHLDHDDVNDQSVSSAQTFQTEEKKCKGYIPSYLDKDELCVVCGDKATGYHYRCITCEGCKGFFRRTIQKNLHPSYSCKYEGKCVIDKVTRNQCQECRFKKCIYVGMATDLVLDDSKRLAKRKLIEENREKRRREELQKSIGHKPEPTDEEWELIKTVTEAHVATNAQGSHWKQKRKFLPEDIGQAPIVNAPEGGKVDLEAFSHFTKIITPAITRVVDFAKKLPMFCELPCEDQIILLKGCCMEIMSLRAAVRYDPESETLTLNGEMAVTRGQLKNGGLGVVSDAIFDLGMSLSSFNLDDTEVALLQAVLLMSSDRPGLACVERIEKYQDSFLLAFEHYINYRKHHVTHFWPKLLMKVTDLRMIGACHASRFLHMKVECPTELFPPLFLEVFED
#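 Polarization signal, normalized between peptide-alone and full complex controls, measured compound effects on T3-liganded human TRb LBD (0.6 uM) binding 20 nM Texas Red SRC2 peptide after 5 hr.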
# Tau fluor counter – counter-screen for tau fibril formation inhibitors | tau K18 P301L Alexa594 fluorescence, heparin fibrillization | Potency, µM (titrated, usually from 57.7 µM), without a hit: at the highest dose activity change, negative = decrease | 280,000 tested, 0.93% active | AID 1463; note: potency is the fitted concentration of half-maximal effect; nearly all actives have a fitted effect of over 55% in size
#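 Human tau K18 P301L (15 uM unlabeled, 0.24 uM Alexa 594-labeled) in 100 mM sodium acetate pH 7 with 20 uM heparin, 6 hr at 37 C. ThT 30 uM added, 1 hr ambient; Alexa 594 FP and total fluorescence read at 555/632 nm.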
# Tau FP inhib – inhibitors of human tau fibril formation. K18 P301L tau heparin fibrillization, Alexa594 FP, 6 h. Potency, µM (titrated, usually from 57.7 µM), for inactives: at the highest dose activity, negative = inhibition, actives largely listed as inhibitors. 280,000 tested, 0.39% active. AID 1468; note: potency is the fitted concentration of half-maximal effect; nearly all actives have a fitted effect of over 55% in size
# Target sequence (P10636 561-689 P618L limits assumed): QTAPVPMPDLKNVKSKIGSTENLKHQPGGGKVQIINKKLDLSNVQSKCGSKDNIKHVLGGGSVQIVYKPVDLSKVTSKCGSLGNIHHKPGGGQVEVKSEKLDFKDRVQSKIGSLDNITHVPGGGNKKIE
#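 K18 P301L tau (15 uM unlabeled/0.24 uM Alexa 594-labeled, final) + compound + heparin 20 uM final; 100 mM NaOAc pH 7; 6 hr 37 C; ThT 30 uM final added, 1 hr RT; FP ex 555/em 632 nm.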
# TexasRed fluor – counter-screen for TRb-SRC2 inhibitors: fluorescence interference; TRb/SRC2 Texas Red total fluorescence interference; Potency, µM (highest dose often 106 µM), inactives show at the top dose fluorescence change, negative = quenching; 280,000 tested, 0.29% active; active = well fitted curve in either direction with a large enough effect; inconclusive = small, poorly fitted or top-dose-only effect; note: potency is the fitted concentration of half-maximal effect
#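 Human TRβ ligand-binding domain (0.6 uM) and Texas Red SRC2 peptide (20 nM) in Tris buffer with 1 uM T3 and 5% DMSO were incubated with pinned compound for 5 hr at ambient temperature. Total fluorescence was computed as S + 2P (555/632 nm).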
# Tau fibril ThT – tau fibrillization inhibition (ThT binding). P10636. recombinant tau K18 P301L, heparin-induced fibrillization, ThT fluorescence. Potency, µM (highest dose often 57.4 µM), without a hit: top-dose activity, negative = inhibition, usual class: inhibitors. 270,000 tested, 2.1% active. AID 1460; note: potency is the fitted concentration of half-maximal effect; nearly all actives have a fitted effect of over 55% in size
#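 Fibril formation assay: tau K18 P301L at 15 uM with trace Alexa 594 label, heparin inducer 20 uM, pH 7 sodium acetate buffer, 37 C for 6 hr; endpoint ThT signal.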
# PNC assembly inh – perinucleolar compartment assembly inhibition; PC3M PTB-GFP, PNC prevalence imaging, 16 h; hits give low values; activity change (PNC), negative = inhibition, % at 10 µM; 140,000 tested, 3.1% active; AID 2417;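 active = readout at or below -70, meaning at least 70% loss of cells showing the perinucleolar compartment, a nuclear body marking cancer cells; inconclusive = readout between -30 and a set limit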;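 note: plate controls were DMSO wells for no effect and camptothecin positive control wells for full effect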
#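 Read-out is percentage of cells bearing a perinucleolar compartment, from automated 20x imaging of fixed, Hoechst-stained PC3M PTB-GFP cells. Cells were seeded 4 h, then exposed 16 h to compound (23 nl of library stock) in duplicate plates.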
# * marks the source's active call; other numbers are inactive results; ? = inconclusive; . = no result shown; [ ] = another dose, or the depositor's remark. Unless noted, calls come from the whole dose curve; as a rule, active = well fitted curve in the direction sought with a large enough effect; inconclusive = small, poorly fitted or top-dose-only effect, or another doubt; inactive = no such curve, though single readings can be large; an effect the other way counts as inactive or inconclusive. Unless noted, % is set by controls: 0 for no effect and ±100 for the full control effect.
SMILES,TRb SRC2 PPI,Tau fluor counter,Tau FP inhib,TexasRed fluor,Tau fibril ThT,PNC assembly inh
COc1ccc(-c2[nH]c(-c3ccc(F)cc3)nc2SCC(=O)NCc2ccco2)cc1OC,6%,?,?,-3%,?,28
O=C(O)c1ccc(Cl)c(S(=O)(=O)Nc2ccc3[nH]c(=O)[nH]c3c2)c1,-10%,?,?,-11%,14µM*,.
O=C1/C(=C/c2ccccc2)CCC1C1CCCC1 (stereo not given),-8%,-13%,-1%,-3%,?,20
COC(=O)N[C@H](CC(C)=O)c1ccccc1,-3%,-10%,9%,-2%,-9%,-99*
COc1ccc(NC(=O)N2CCN(c3ccc([N+](=O)[O-])cc3)CC2)cc1OC,-10%,-23%,-4%,4%,8.9µM*,.
O=S(=O)(O)c1ccc(N=Nc2ccccc2)cc1,-6%,-11%,10%,-2%,-15%,.
CCOC(=O)c1sc(N/N=C/c2cccc(C)c2)nc1C,-8%,8.9µM*[quencher],?,1%,?,?
CCOC(=O)C1=C(C)N=c2s/c(=C3/C(=O)Nc4ccccc43)c(=O)n2C1c1ccc(C)cc1 (stereo not given),8%,-3%,3%,-3%,-6%,-14
CCOc1cc(C2C3=C(CC(C)(C)CC3=O)OC3=C2C(=O)CC(C)(C)C3)cc([N+](=O)[O-])c1O,-6%,-11%,4%,0%,?,.
O=C(Nc1nnc(CC2=CCCCC2)s1)c1cccs1,1%,-7%,-2%,-1%,0%,-13
COc1ccc(Cn2c(SCc3cc(C)ccc3C)nc3cc(OC)c(OC)cc3c2=N)cc1,13%,-28%,0%,-1%,?,-114*
CN(C)c1nc(Nc2ccccc2)nc(N(C)C)n1,3%,-21%,0%,-3%,-17%,25
Cc1ccc2[nH]cc(C(c3ccccc3)c3cccs3)c2c1 (stereo not given),-11%,7.9µM*[quencher],?,-2%,?,.
O=C(O)Cn1cnc2scc(-c3cccs3)c2c1=O,-4%,-6%,4%,2%,-8%,9
CCSCCc1nnc(NC(=O)Nc2cccc(C(F)(F)F)c2)s1,5%,?,11µM*,-2%,6%,17
O=C(C1CCCN(S(=O)(=O)c2cccc3cccnc23)C1)N1CCN(c2ccc(F)cc2)CC1 (stereo not given),0%,-17%,-2%,-1%,?,-81*
O=C(N/N=C/c1ccc2ncccc2c1)c1ccco1,-7%,-9%,?,-2%,?,.
CC1CCCC/C1=N\Nc1ccc(S(N)(=O)=O)cc1[N+](=O)[O-] (stereo not given),-6%[53 µM],-9%,11%,-1%[53 µM],16µM*,-8
O=C(CN1C(=O)CSc2ccccc21)N1CCc2ccccc21,2%,-1%,-3%,-3%,-5%,-90*
CCOc1ccc(C(=O)Nc2c(C(N)=O)oc3ccccc23)cc1,-10%,-28%,?,-2%,6%,-119*
Cc1cccc(NS(=O)(=O)c2ccc3nc(-c4ccccc4)[nH]c3c2)c1C,-4%,-16%,?,2%,17%,-24
O=C(Oc1ccc(OC(=O)c2ccco2)c(S(=O)(=O)c2ccc(Br)cc2)c1)c1ccco1,-15%,-1%,1%,3%,1%,-100*
O=C1CSC(=S)N1/N=C/C=C/c1ccccc1,11%,-11%,-7%,5%,?,26
Cc1sc2c(c1C)CN(C(C)(C)C)CN2C(=O)c1ccccc1,-11%,-17%,0%,5%,-17%,4
Oc1ccc(/C=N/N=C(c2ccccc2)c2ccccc2)c(O)c1O,2%,13µM*[quencher],?,-13%,8.9µM*,-28
SMILES,TRb SRC2 PPI,Tau fluor counter,Tau FP inhib,TexasRed fluor,Tau fibril ThT,PNC assembly inh
CC(=O)c1cccc(NS(=O)(=O)c2c(C)n[nH]c2C)c1,5%,5%,2%,1%,8%,?
CC(C)(C)C(=O)Cn1c(=N)n(Cc2ccccc2)c2ccccc21,-5%,-12%,-3%,0%,?,-119*
COCCN1CCN(Cc2nc(C3(c4ccc(C)cc4)CCCC3)no2)CC1,-5%,-1%,-2%,-7%,0%,.
S=C(Nc1cccc(Cl)c1)NC1CCCCC1,1%,-23%,-6%,-5%,-10%,72
N#Cc1c(N)[nH]c(=S)c(C#N)c1-c1ccccc1,1%,-19%,?,-4%,?,16
Cc1nc2ncccn2c1-c1csc(Nc2ccc(N(C)C)cc2)n1,-1%,?,-2%,-2%,13µM*,.
O=C(O)c1nc(-c2ccccc2)n(-c2cccc(C(F)(F)F)c2)n1,-7%,-8%,2%,1%,-9%,.
Cc1c(NC(=O)CCCN2C(=O)c3cccc4cccc(c34)C2=O)c(=O)n(-c2ccccc2)n1C,5%,-1%,3%,-4%,-6%,.
COC(=O)CC1Oc2ccc(Cl)cc2-n2cc(-c3ccccc3)nc21 (stereo not given),-3%,-24%,-9%,0%,-15%,.
COc1ccc(C(=O)N2CCN(Cc3cc(OC)c(O)c(OC)c3)CC2)cc1OC,-6%,?,1%,-9%,?,-87*
COc1ccc(Cl)cc1C(=O)N1CCN(c2ccccn2)CC1,-6%,-5%,-8%,-4%,-10%,-20
Cc1ccc(-n2ncc3c(=O)n(Cc4cccc(Cl)c4)cnc32)cc1C,3%,-8%,-13%,-2%,3%,.
NC(N)=N/N=C/c1cc([N+](=O)[O-])ccc1O,2%,-9%,0%,-6%,?,-115*
Cc1cc(=O)c2c(O)cc(O)c(C)c2o1,-2%,28µM*[quencher],?,-3%,25µM*,.
COc1ccc(N=Cc2c(O)c3ccccc3n2C(C)=O)cc1,-5%,?,?,-3%,16µM*,.
Nc1n[nH]c(N)c1N=Nc1ccc2c(c1)OCO2,4%,-30%,1%,-7%,14µM*,.
COc1ccc(C(=O)N2CCC(C(=O)Nc3ccccc3Cl)CC2)cc1,2%,-4%,-6%,-2%,-2%,.
N#Cc1c(/N=C/c2cccs2)sc2c1CCCCC2,-5%,-26%,-6%,-1%,3.2µM*,?
O=C(N/N=C\c1cc([N+](=O)[O-])ccc1N1CCOCC1)c1ccccn1,4%,-16%,-9%,-3%,-13%,.
Nc1nc(-c2ccc(Br)s2)c(Br)s1,-4%,14µM*[quencher],-1%,-2%,?,?
COc1cccc(NS(=O)(=O)c2ccc(NC(C)=O)cc2)c1,-15%,-11%,-1%,-5%,-2%,-30
Oc1ccc(/C=N/Nc2cc(N3CCCC3)nc(N3CCCC3)n2)cc1O,2%,16µM*[quencher],-13%,-4%,25µM*,-21
CCCn1c(C)cc(C(=O)COc2ccc(C)nc2[N+](=O)[O-])c1C,-6%,-7%,8%,-4%,-13%,12

# High-throughput results as filed in PubChem.
